Results: PubChem BioAssay (NCI)
This is part of a sample that, as a whole, favours compounds with a hit. Of some 83,000 tested, about 20% had one in any assay.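 96-well plates, one dose, 48 hours. Percent growth reported; active if below 10.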 Values without a mark were called inactive. Calls of active or inactive are those of the source.

What was measured:
Assay in all cases: NCI-60 one-dose screen, 48 h (100 = growth as untreated, 0 = no growth, -100 = all killed)
Conditions in all cases: 10 µM unless noted
[1] = system: HCT-15 colon
[2] = system: HT29 colon
[3] = system: SNB-75 CNS
[4] = system: SNB-19 CNS
[5] = system: U251 CNS
[6] = system: PC-3 prostate
[7] = system: SK-MEL-5 melanoma
[8] = system: LOX IMVI melanoma
[9] = system: SK-MEL-28 melanoma

| SMILES | growth [1] | growth [2] | growth [3] | growth [4] | growth [5] | growth [6] | growth [7] | growth [8] | growth [9] |
| --- | --- | --- | --- | --- | --- | --- | --- | --- | --- |
| c1ccc(-c2nc(Nc3ccc(-c4nc5ccccc5[nH]4)cc3)nc(N3CCOCC3)n2)cc1 | -68.9% (active) | -59.9% (active) | -89.6% (active) | -18.6% (active) | -67.5% (active) | -35.5% (active) | -95.4% (active) | -89% (active) | -82.9% (active) |
| O=[N+]([O-])c1ccc(N/N=C(\C(=N/Nc2ccc([N+](=O)[O-])cc2[N+](=O)[O-])c2ccccc2)c2ccccc2)c([N+](=O)[O-])c1 | 84.3% | 63.5% | 99% | 102% | 36.4% | 85.2% | 94.3% | 97.7% | 101% |
| Nc1nc2c3ccncc3cc(-c3cccc(Cl)c3)c2c2cnccc12 | 28.5% | 33.2% | 57% | 51.4% | 29.2% | 20% | 50.4% | -50.9% (active) | 53.1% |
| C[C@@H]1CCCCCCCCC[C@H](O)C(=O)C[C@@H](SC[C@@H](O)C(=O)O)C(=O)O1 | 87.3% | 82.1% | 95.2% | 102% | 89.4% | 83% | 104% | 71.8% | 107% |
| CC(Cc1ccco1)C(=O)NC(N)=O (stereo unspecified) | 99.3% | 102% | 91.8% | 105% | 108% | 98.4% | 98.6% | 97.4% | 105% |
| Cc1cc(N2CCOCC2)nc(N(CCCNc2ccnc3cc(Cl)ccc23)Cc2ccco2)n1 | 24% | -2.68% (active) | 51.6% | 20.4% | 25.4% | 34.7% | 11.3% | 4.95% (active) | 49.5% |
| COc1cnc2c(c1)C(=O)c1c-2n(CCCNC(C)C)c(=O)c2cc([N+](=O)[O-])ccc12 | -56.2% (active) | -33.7% (active) | -79.2% (active) | -44.7% (active) | -80.6% (active) | -54.3% (active) | -98.9% (active) | -86.9% (active) | -62.6% (active) |
| Cc1cc(Cl)nc(N(CCCNc2ccnc3cc(Cl)ccc23)Cc2ccco2)n1 | 18.3% | 8.64% (active) | 59.6% | 31.5% | 26.9% | 5.4% (active) | -82.6% (active) | 10.7% | 16.1% |
| Cc1ccc(C)c2c1CCC2C(C)C (stereo unspecified) | 109% | 105% | 88.4% | 101% | 96.7% | 90.1% | 98.5% | 96% | 103% |
| CC(=O)OC(C)COc1ccc(-c2ccccc2)cc1 (stereo unspecified) | 107% | 86% | 89.6% | 103% | 76.4% | 86.1% | 99.8% | 110% | 104% |
| COc1ccc(-c2nc(SCC(=O)Nc3ccc(C(C)=O)cc3)[nH]c(=O)c2C#N)cc1 | 103% | 101% | 88.3% | 96.5% | 89.4% | 88% | 100% | 96.2% | 101% |
| O=C1c2ccccc2NC(c2cn(-c3ccccc3)nc2-c2cccnc2)N1Cc1ccccc1 (stereo unspecified) | 84.7% | 84.5% | 92.9% | 109% | 93.6% | 76.5% | 94.2% | 80.2% | 108% |
| COc1ccc(-c2nc3c(c(C)nn3-c3ccc(F)cc3)c(=O)[nH]2)cc1 | 83% | 58.6% | 11.1% | 75% | 44% | 78.1% | 79.1% | 75.2% | 96.8% |
| Cc1cc(N=O)cc(C(C)(C)C)c1O | 101% | 85% | 87.7% | 98.7% | 88.6% | 74.5% | 98.3% | 98.3% | 106% |
